This is an account of results in PubChem BioAssay (NCATS).

Molecules are shown by their SMILES. Records with an inconclusive call do not appear. Entries that show only a call come without a potency. Calls of active or inactive are those of the source. Calls come from the whole dose curve.
Potency is the fitted concentration of half-maximal effect.

The test in a line: Cytotoxicity counterscreen for inhibitors of SARS-CoV-2 cell entry (AID 1645845). Note: nearly all actives have a fitted effect of over 50% in size. The following applies: cell viability (SARS-CoV-2 entry assay cells); series mostly up to 57.1 µM. The essentials: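 Expi293F/hACE2 cells seeded overnight; cpd pin-transferred in DMSO, 1 h preincubation, + media, 48 h 37 C 5% CO2; ATPLite 1step luminescence; normalized to cells and no cells.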
For the compound `O=C(Nc1ccc2[nH]nc(-c3ccncc3)c2c1)[C@@H]1CCN(CC(=O)N2CCN(c3ccc(-c4ncccn4)cc3)CC2)C1`, the Potency result is “inactive”.

In the case of `COc1cc2ncnc(Nc3ccc(O)c(Br)c3)c2cc1OC`, the Potency result is “inactive”.

Consider `C[C@@H]1Cc2c([nH]c3ccccc23)[C@@H](c2c(F)cc(/C=C/C(=O)O)cc2F)N1CC(C)(C)F`, for which the Potency result is “inactive”.

Take `CNC(=O)Cn1cc(-c2ccc3c(c2)C(F)CC32NC(=O)N(CC(=O)N(Cc3ccc(F)cc3)[C@@H](C)C(F)(F)F)C2=O)cn1` (stereo not given in full): the Potency result was “inactive”.

As to `Cc1ccc(NS(=O)(=O)c2ccc3c(c2)C2C=CCC2C(c2ccc(C(=O)O)cc2)N3)cc1C` (stereo not given), the Potency result is “inactive”.

Turning to `CC[C@@H]1[C@H](F)C(=O)N[C@@H]1COc1nccc2cc(C(N)=O)c(OC)cc12`, the Potency entry was “inactive”.

Take `CCc1c(-c2ccccc2C)nc2c(C#N)c[nH]n2c1=O`: the Potency entry was “inactive”.

For the compound `O=C(Nc1ccc(OC(F)(F)Cl)cc1)c1cnc(N2CC[C@@H](O)C2)c(-c2ccn[nH]2)c1`, the Potency entry is “inactive”.

As to `CCn1c(=O)c(-c2ccc(-c3cncs3)cc2Cl)cc2cnc(Nc3ccc(N4CCN(C)CC4)cc3)nc21`, the Potency entry is “inactive”.

As for `NS(=O)(=O)c1ccc(NC(=S)N2CCN(C/C=C/c3ccccc3)CC2)cc1`, the Potency entry was “inactive”.

As for `Cc1ccc(NC(=O)Nc2cc(C(F)(F)F)ccc2F)cc1Nc1ccc2c(c1)NC(=O)/C2=C\c1ccc[nH]1`, the Potency entry is “inactive”.

Take `C[C@H](NC(=O)CCC(F)(F)F)C(=O)N[C@@H]1C(=O)N(CCO)c2ncccc2-c2ccccc21`: the Potency result is “inactive”.

As for `CO[C@H]1/C=C/O[C@@]2(C)Oc3c(C)c(O)c4c(O)c(c(/C=N\N5CCN(C6CCCC6)CC5)c(O)c4c3C2=O)NC(=O)/C(C)=C\C=C\[C@H](C)[C@H](O)[C@@H](C)[C@@H](O)[C@@H](C)[C@H](OC(C)=O)[C@@H]1C`, the Potency result was “inactive”.

Turning to `O=S(=O)(Nc1ccc(-c2cccnc2)c2cccnc12)c1cccc(C(F)(F)F)c1`, the Potency was 14.1 µM (active).

As to `C[C@H](Nc1ncnc2nc[nH]c12)c1cc2ccc(F)cc2nc1-c1ccccn1`, the Potency result is “inactive”.

As for `CNC(=O)c1cc(Oc2ccc3nc(N[C@@H]4CCCC[C@H]4O)sc3c2)ccn1`, the Potency entry is “inactive”.

For the compound `CO[C@H]1/C=C/O[C@@]2(C)Oc3c(C)c(O)c4c(O)c(c5c(nc6cc(C)ccn65)c4c3C2=O)NC(=O)/C(C)=C\C=C\[C@H](C)[C@H](O)[C@@H](C)[C@@H](O)[C@@H](C)[C@H](OC(C)=O)[C@@H]1C`, the Potency entry was “inactive”.

Take `Cc1cc(C)cc(Oc2ccc(CNC(=O)[C@H](C)N)cc2C)c1`: the Potency result is “inactive”.

As for `C=CC(=O)N1CCC(C2CCNc3c(C(N)=O)c(-c4ccc(Oc5ccccc5)cc4)nn32)CC1` (stereo not given), the Potency entry was “inactive”.

As to `Cc1cc(F)c(C(=O)Nc2cccc(-c3nncn3C(C)C)n2)cc1-n1cnc(C2CC2)c1`, the Potency is 31.6 µM (active).

For `O=C(/C=C/N1C[C@H]2C[C@@H]1CN2c1ccccn1)c1ccccc1O`, the Potency entry is “inactive”.

Take `C/C=C/C/C=C/CCC(=O)[C@H]1O[C@H]1C(N)=O`: the Potency entry is “inactive”.

For `O=c1sn(-c2cccc3ccccc23)c(=O)n1Cc1ccccc1`, the Potency result is “inactive”.

Consider `CCCCCCCCCCCCCCCCOCCCOP(=O)(O)COC(CO)Cn1ccc(N)nc1=O` (stereo not given), for which the Potency entry was “inactive”.

Regarding `C=C[C@H]1CN2CCC1C[C@@H]2C(O)c1ccnc2ccc(OC)cc12` (stereo not given in full), the Potency result was “inactive”.

As for `CC(/C=C/C(=O)NO)=C\[C@@H](C)C(=O)c1ccc(N(C)C)cc1`, the Potency was 7.94 µM (active).

For the compound `CCCN(CCC)C(=O)C1=Cc2ccc(-c3ccc(C(=O)N4CCCC4)cc3)cc2N=C(N)C1`, the Potency result was “inactive”.

`CC(C)C[C@H](CO)Nc1nc(S[C@@H](C)c2ccccc2)nc2nc(N)sc12`: the Potency was 31.6 µM (active).

Take `CCOc1cc(C(C)(C)C)ccc1C1=N[C@@](C)(c2ccc(Cl)cc2)[C@@](C)(c2ccc(Cl)cc2)N1C(=O)N1CCN(CC(=O)N2CCOCC2)CC1`: the Potency entry was “inactive”.

Take `CC(C)(C)S(=O)(=O)c1ccc2nccc(Nc3n[nH]c4ccc(F)cc34)c2c1`: the Potency result is “inactive”.

Consider `Nc1cc(C(F)(F)F)c(-c2nc(N3CCOCC3)nc(N3CCOCC3)n2)cn1`, for which the Potency is 10 µM (active).

Turning to `Cn1ncnc1[C@H]1c2n[nH]c(=O)c3cc(F)cc(c23)N[C@@H]1c1ccc(F)cc1`, the Potency entry was “inactive”.

For the compound `Cc1noc(C)c1-c1ccc(-c2cc(C(N)=O)c(NC(N)=O)s2)c(O[C@H]2CCNC2)c1`, the Potency result is “inactive”.

For the compound `Nc1nc(OCc2cc(Br)cs2)c2[nH]cnc2n1`, the Potency entry was “inactive”.

Turning to `Cc1[nH]c(/C=C2\C(=O)Nc3ccc(F)cc32)c(C)c1C(=O)NC[C@H](O)CN1CCOCC1`, the Potency result was “inactive”.

With `CNC(=O)c1ccccc1Nc1nc(Nc2ccc3c(c2OC)CCC[C@@H](N2CCN(CCO)CC2)C3)ncc1Cl`, the Potency result was “inactive”.

On to `COc1cc2c(cc1OC(C)C)[C@H](c1ccc(Cl)cc1)N(c1ccc(N(C)CC3CCC(N4CCN(C)C(=O)C4)CC3)cc1)C(=O)C2` (stereo not given in full), for which the Potency result is “inactive”.

Turning to `CCC1CCCCN1C(=O)n1ncc(C(O)(c2ccccc2)c2ccccc2)n1` (stereo not given), the Potency is 11.2 µM (active).

As for `CNc1ncc2cc(-c3cc(NC(=O)NCCC(C)(C)C)c(F)cc3C)c(C)nc2n1`, the Potency entry was “inactive”.

For the compound `CNC(=O)[C@H](Cc1c[nH]c2ccccc12)NC(=O)[C@@H](CC(=O)NO)CC(C)C`, the Potency result is “inactive”.
